ELG1 DNA repair: ELG1-dependent DNA repair inhibition; HEK293T ELG1-luciferase reporter, luminescence, 16 h; DNA damage induced by 5-fluorouridine; Potency, µM (titrated, usually from 46.1 µM), without a hit: at the highest dose activity change, negative = inhibition, actives largely listed as inhibitors; 2.3% of 330,000 active; also: potency is read from the fitted curve at half-maximal effect; % is scaled to controls: 0 for no effect and ±100 for the full control effect; nearly all actives have a fitted effect of over 55% in size
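Luminescence from the luciferase reporter, measured 30 min after ONE-Glo reagent at room temperature, was the read-out. Beforehand, 2,000 cells per well were exposed for 16 hr at 37 °C to 5-fluorouridine together with compound or vehicle.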
TRPV1 ag: human TRPV1 agonism; Q8NER1; TRPV1-expressing cells, Fluo-8 calcium influx, agonist mode; activation, % at 8.33 µM; 0.19% of 320,000 active; AID 540275; in the data active = activation above about 80%; inconclusive = between about 30% and that limit; also: 0% is about no effect
Target sequence (Q8NER1 whole entry, looked up): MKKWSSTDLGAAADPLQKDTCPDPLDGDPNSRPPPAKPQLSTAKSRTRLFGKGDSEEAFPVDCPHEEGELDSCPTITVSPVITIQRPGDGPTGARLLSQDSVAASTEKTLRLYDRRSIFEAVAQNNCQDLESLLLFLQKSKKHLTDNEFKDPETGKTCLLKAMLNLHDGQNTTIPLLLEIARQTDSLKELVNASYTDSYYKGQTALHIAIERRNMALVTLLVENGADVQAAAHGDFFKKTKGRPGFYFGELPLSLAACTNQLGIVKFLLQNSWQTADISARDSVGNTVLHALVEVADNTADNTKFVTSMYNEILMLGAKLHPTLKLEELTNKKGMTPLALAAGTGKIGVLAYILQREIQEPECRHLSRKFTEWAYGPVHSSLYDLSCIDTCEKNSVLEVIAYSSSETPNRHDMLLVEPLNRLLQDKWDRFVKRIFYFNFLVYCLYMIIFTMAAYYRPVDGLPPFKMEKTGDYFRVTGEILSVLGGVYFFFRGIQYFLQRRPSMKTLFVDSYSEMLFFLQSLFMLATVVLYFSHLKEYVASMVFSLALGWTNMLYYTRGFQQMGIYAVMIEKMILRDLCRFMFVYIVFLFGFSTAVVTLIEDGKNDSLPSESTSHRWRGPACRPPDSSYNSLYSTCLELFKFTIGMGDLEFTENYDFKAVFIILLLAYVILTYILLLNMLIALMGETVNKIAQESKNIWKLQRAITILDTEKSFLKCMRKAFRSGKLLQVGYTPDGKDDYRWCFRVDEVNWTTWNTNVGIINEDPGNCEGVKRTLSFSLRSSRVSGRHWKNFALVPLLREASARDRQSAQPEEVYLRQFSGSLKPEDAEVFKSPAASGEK
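Cells expressing TRPV1 were dye-loaded with Fluo-8 and read kinetically: 10 s baseline, 3 min after compound (agonist portion), then 2 min after EC20 capsaicin (allosteric enhancer portion). Calcium-bound dye fluorescence at 480/520 nm.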
FUS yeast rescue: suppressors of FUS proteinopathy in yeast; S. cerevisiae FUS-expressing, growth rescue, OD600, 24 h; Potency, µM (top dose mostly 76.6 µM), hits mostly activators; 0.24% of 390,000 active; AID 1347120;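 also: potency is read from the fitted curve at half-maximal effect; plate controls were DMSO vehicle for no effect and reference control for full effect; nearly all actives have a fitted effect of over 55% in size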
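Steps: raffinose overnight preculture; dilution to OD 0.005 in 2% galactose minimal medium; compound addition (concentration series); 24hr at 30C, 99% humidity; absorbance read at 600 nm.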
TRPV1 potentiator: potentiators of human vanilloid receptor 1 (TRPV1) | 0.02% of 320,000 active | TRPV1-expressing cells, Fluo-8 calcium influx, capsaicin EC20 potentiation | potentiation, % at 8.33 µM | Q8NER1 | AID 540277; in the data active = potentiation above about 80%; inconclusive = between about 30% and that limit; also: 0% is about no effect
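Fluo-8 calcium influx in TRPV1-expressing cells, kinetic read (ex 480/em 520 nm). Compound added and read 3 min for agonist activity, followed by capsaicin at EC20 final and 2 min further read for enhancement.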
Giardia killer: kills Giardia lamblia; Giardia lamblia trophozoite viability; 0.15% of 340,000 active; AID 540267; activity change, % at 7.66 µM, hits read low; in the data active = activity change below about -80%; inconclusive = between about -30% and that limit;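 also: parasites exposed to compound for two days anaerobically before the ATP read; % is scaled to controls: 0 for no effect and ±100 for the full control effect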
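Anaerobic 48 hrs incubation at 37 deg C of 100 trophozoites/well with test compounds; ATPLite 1-Step luminescence, 15-30 min RT, reports cellular ATP as viability.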
* marks the source's active call; other numbers are inactive results; i = inactive; ? = inconclusive; nt = not tested or not shown. Compounds with a hit are over-represented: about 2.3% of the library has one in this group of screens. Unless noted, calls follow the shape of the dose curve; as a rule, active = well fitted curve in the direction sought with a large enough effect; inconclusive = small, poorly fitted or top-dose-only effect, or another doubt; inactive = no such curve, though single readings can be large; an effect the other way counts as inactive or inconclusive.

SMILES	ELG1 DNA repair	TRPV1 ag	FUS yeast rescue	TRPV1 potentiator	Giardia killer
CC(C)NC(=O)N(C)C[C@H]1Oc2c(NC(=O)Nc3ccc(C(F)(F)F)cc3)cccc2C(=O)N([C@H](C)CO)C[C@@H]1C	-20%	nt	i	nt	-18
CCCOC(=O)c1ccc(-c2c(C)noc2-c2ccc(OC)cc2O)o1	21µM*	17	i	-6	43
CC(=O)N1CCN(c2nc(CC(C)C)c3c(c2C#N)CCC3)CC1	-1%	93*	i	21	0
COc1ccccc1NC1=C(N2CCCCC2)C(=O)c2ccccc2C1=O	1.8µM*	0	i	8	10
N=c1c(C(=O)NC2CCCCC2)cc2c(=O)n3ccccc3nc2n1Cc1ccc(F)cc1	8.2µM*	-4	i	3	-29
Cc1ccc(OCC(=O)Nc2ccc(C)c(S(=O)(=O)N3CCCCCC3)c2)c([N+](=O)[O-])n1	16µM*	10	i	2	-25
CCOC(=O)c1cc(S(=O)(=O)Nc2ccc(OC(F)(F)F)cc2)[nH]n1	nt	nt	i	nt	nt
Cc1ccc2occ(CC(=O)Nc3c(C)cccc3C)c2c1	nt	nt	i	nt	nt
COC(=O)c1c(C)c2c(C)cc3ccccn3c-2c1C(=O)OC	-12%	6	i	0	10
COC(=O)c1c(NC(=O)CN2CCN(C(=O)c3ccco3)CC2)c2cc(C)ccc2n1C	21µM*	1	i	1	-8
COc1ccc(C(C)NC(=O)C2CCN(CCOc3ccc(Cl)cc3Cl)CC2)cc1OC (stereo not drawn)	nt	nt	i	nt	nt
O=C(CSc1nc(=O)n(Cc2ccco2)c2c1CCC2)NCc1ccccc1Cl	nt	nt	i	nt	nt
COc1ccc(NC(=O)c2cc(-c3ccccc3Cl)no2)cc1	3%	?	i	-11	-1
CNS(=O)(=O)c1cccc(C(=O)OCc2cc(=O)oc3c(C)c(O)ccc23)c1	23µM*	4	i	11	-9
Clc1ccc(N=c2ssnc2Cl)cc1	16µM*	19	i	-9	-3
O=C(Nc1cc(-c2nc3ncccc3o2)ccc1Cl)c1cccs1	-6%	10	i	9	-4
c1ccc(CN2CCN(CCOCCOc3cccc4ccccc34)CC2)cc1	18µM*	6	i	-1	-5
c1ccc(N=c2nc(-c3ccccc3)n(-c3ccccc3)s2)cc1	nt	nt	nt	nt	9
O=C(Nc1cccc(NC(=O)c2ccccc2Cl)c1)c1ccc([N+](=O)[O-])o1	23µM*	0	i	?	-103*
O=C(c1ccccc1)c1ccc(OCC(O)CN2CCN(S(=O)(=O)N3CCCCC3)CC2)cc1 (stereo not drawn)	18µM*	12	i	-11	-7
Cc1nc2cc(-c3ccc(Cl)cc3)nn2c(NCCN(C)C)c1C	?	14	i	-9	-96*
CCOC(=O)N=Nc1c2ccccc2c2nc3no[nH]c3nc12	1.5µM*	3	i	3	-96*
COc1ccc(OCCn2c(CCNC(=O)C3CCCCC3)nc3ccccc32)cc1	nt	nt	nt	nt	13
CCN(CC)S(=O)(=O)c1ccc2c(c1)C(=NO)c1cc(S(=O)(=O)N(CC)CC)ccc1-2	7.3µM*	6	nt	9	19
FC(F)(F)COc1nc(OCC(F)(F)F)nc(N2CCN(c3ccccc3)CC2)n1	23µM*	-1	i	1	-18
SMILES	ELG1 DNA repair	TRPV1 ag	FUS yeast rescue	TRPV1 potentiator	Giardia killer
CN(C)c1ccc(C=C2C=Cc3ccccc32)cc1	nt	nt	nt	nt	47
CCCCCCc1c(C)c2c(cc(C)c3c(C)c(C)oc32)oc1=O	nt	nt	i	nt	nt
COc1ccc(-n2nc(C(=O)NCC(=O)Nc3cc(OC)c(OC)c(OC)c3)c3ccccc3c2=O)cc1OC	2.3µM*	-3	i	30	11
Cc1cccc(NC(=O)c2ccc(-c3nc(CSc4ccccc4)c(C)o3)cc2)c1C	nt	nt	i	nt	nt
CCN(CC(=O)Nc1cc(OC)ccc1OC)Cc1nc2ccccc2c(=O)[nH]1	?	-2	i	11	-14
COc1ccc(OC)c(Nc2cc(C)nc3ccccc23)c1	21µM*	1	i	-2	11
COCCCn1c(C(=O)NC2CCCCC2C)cc2c(=O)n3cccc(C)c3nc21 (stereo not drawn)	13µM*	?	i	-14	36
Cc1ccc2nc(-c3ccccc3)cc(C(=O)N3CCN(c4ccccc4O)CC3)c2c1	?	3	i	-4	-16
C[C@@H]1CCCCO[C@@H](CN(C)S(=O)(=O)c2ccccc2)[C@@H](C)CN([C@H](C)CO)C(=O)c2cc(NS(=O)(=O)c3ccc(F)cc3)ccc2O1	nt	nt	14µM*	nt	nt
COc1ccc(CN2CCN(C(=O)CCC(=O)Nc3nnc(CC(C)C)s3)CC2)cc1F	5.8µM*	-6	i	4	14
CCN(CC(=O)Nc1ccc(NC(C)=O)cc1)C(=O)/C=C/c1cn(-c2ccccc2)nc1-c1ccc(C)cc1	8.2µM*	10	32µM*	1	-18
O=[N+]([O-])c1c(NCCO)cc(N2CCN(Cc3ccc4c(c3)OCO4)CC2)c2nonc12	21µM*	2	i	19	0
CN(C)S(=O)(=O)c1cccc(COc2ncnc3c(Cl)cc(Cl)cc23)c1	18µM*	0	i	9	-26
O=C(CCCn1c(=S)[nH]c2cc3c(cc2c1=O)OCO3)N1CCN(c2ccccc2F)CC1	23µM*	6	i	5	5
NS(=O)(=O)c1cccc(NC(=O)/C=C/c2cccs2)c1	?	94*	i	-7	1
COc1ccc2[nH]c(=O)c(CN(Cc3ccccc3)C(=S)NCC3CCCO3)cc2c1 (stereo not drawn)	?	14	i	-23	-23
CN1c2ccccc2C(=O)N2CCc3c([nH]c4ccccc34)C21 (stereo not drawn)	nt	nt	nt	nt	-3
C#CCNC(=O)C[C@@H]1C[C@@]2(C(=O)OCC)CCCC=C2N(CCCCCCCC)C1=O	nt	nt	10µM*	nt	nt
COc1ccc(/C=C/C(=O)Nc2cccnc2Cl)cc1	?	85*	i	-22	-20
Cc1cccc(C)c1NC(=O)CSc1cc(C(=O)c2nccn2C)c2ccccc2n1	15µM*	1	i	-3	10
O=C(COc1ccc2c(c1)OCO2)Nc1cccc(F)c1	?	?	i	1	1
Cc1cc(Nc2ccccc2)nc(-c2ccccc2O)n1	8%	6	i	1	-19
Cc1ccc(C)c(S(=O)(=O)NCC(c2ccco2)S(=O)(=O)c2ccc(F)cc2)c1 (stereo not drawn)	nt	nt	i	nt	nt
O=C(Nc1nnc(C2CCCCC2)s1)c1ccc(Br)s1	?	80*	i	-7	8

Screening data (PubChem BioAssay)
